Test results reported in PubChem BioAssay AID602329 (Broad Institute, 2012).
Among all 360,000 compounds or so, about 510 (0.14%) were called active.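 The calls were made as follows: active = mean normalized replicate activity at least 40 and at least half of replicates scoring 40 or more; inconclusive = only one of the two criteria met; inactive = mean below 40 and under half of replicates reaching 40.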 For the sample, actives were picked, then their nearest neighbours and some compounds at random.

Target: DNA repair and recombination protein RAD54-like (Homo sapiens) (UniProt Q92698)
Sequence (Q92698 whole entry, looked up): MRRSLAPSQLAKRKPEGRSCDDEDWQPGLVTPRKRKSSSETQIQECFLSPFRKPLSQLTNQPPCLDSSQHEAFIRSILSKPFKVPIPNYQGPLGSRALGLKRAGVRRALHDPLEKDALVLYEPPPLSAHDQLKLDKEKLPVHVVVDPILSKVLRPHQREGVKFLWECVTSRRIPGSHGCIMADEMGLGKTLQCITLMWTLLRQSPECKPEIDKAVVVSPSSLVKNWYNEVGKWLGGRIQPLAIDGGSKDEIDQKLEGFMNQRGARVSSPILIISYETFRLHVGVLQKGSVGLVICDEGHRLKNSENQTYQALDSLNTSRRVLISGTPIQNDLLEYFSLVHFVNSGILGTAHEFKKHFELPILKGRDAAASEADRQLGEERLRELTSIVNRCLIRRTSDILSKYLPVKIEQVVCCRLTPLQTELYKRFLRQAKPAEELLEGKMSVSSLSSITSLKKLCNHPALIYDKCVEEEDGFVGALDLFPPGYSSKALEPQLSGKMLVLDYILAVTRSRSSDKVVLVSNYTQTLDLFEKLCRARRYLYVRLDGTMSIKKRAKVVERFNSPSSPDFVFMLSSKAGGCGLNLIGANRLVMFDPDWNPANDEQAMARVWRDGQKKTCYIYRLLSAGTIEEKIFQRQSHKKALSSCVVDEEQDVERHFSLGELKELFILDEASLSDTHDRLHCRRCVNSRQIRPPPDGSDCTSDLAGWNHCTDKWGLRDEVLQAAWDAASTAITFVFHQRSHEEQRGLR
Experiment: RAD54 Holliday junction migration blockers – biochemical, fluorescence, single point, primary screen (AID 602329);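 also: 0% = median of neutral control wells and 100% = median of positive control wells; inhibitors cause a drop in the FAM fluorescence signal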
Details: RAD54 Holliday junction branch migration, FAM/BHQ fluorescence; at 10.4 µM; active compounds read high

| Structure (SMILES) | inhibition |
| --- | --- |
| C[C@H]1CN([C@@H](C)CO)C(=O)c2cc(C#CCN(C)C)cnc2O[C@H]1CN(C)C(=O)Cc1ccccc1 | 3.35% (inactive) |
| CN1c2ccc(Br)cc2[C@@H]2[C@@H](CCN2S(=O)(=O)c2ccc(F)cc2)[C@@H]1CO | -1.32% (inactive) |
| C[C@H](CO)N1C[C@H](C)[C@@H](CN(C)S(=O)(=O)c2cn(C)cn2)Oc2ccc(N(C)C)cc2CC1=O | -0.235% (inactive) |
| CN1c2ccc(C3=CCCCC3)cc2[C@@H]2[C@@H](CCN2C(=O)Nc2cc(F)ccc2F)[C@@H]1CO | 7.43% (inactive) |
| C[C@H]1CCCCO[C@@H](CN(C)C(=O)c2ccccc2)[C@@H](C)CN([C@@H](C)CO)C(=O)c2cc(NS(=O)(=O)c3cccs3)ccc2O1 | -5.69% (inactive) |
| COc1ccccc1C(=O)N1C[C@H]2[C@@H](c3ccccc31)[C@H](CO)N2C(=O)C1CC1 | -5.07% (inactive) |
| C/C=C/c1ccc2c(c1)O[C@H](CN(C)C(=O)CN(C)C)[C@H](C)CN([C@@H](C)CO)S2(=O)=O | -12.5% (inactive) |
| O=C(NCCCN1CCOCC1)c1cc(-c2ccccc2F)no1 | -15.8% (inactive) |
| OC[C@@H]1[C@H](c2ccc(C3=CCCC3)cc2)[C@H]2CN(Cc3ccncc3)CCCCN12 | 1.55% (inactive) |
| Cc1cc(C(=O)Nc2cccc3c2O[C@@H](CN(C)C(=O)Nc2ccc4c(c2)OCO4)[C@H](C)CN([C@@H](C)CO)C3=O)n(C)n1 | 14.9% (inactive) |
| Cc1cccc(N(C)C(=O)c2cc3c(=O)[nH]c4ccc(C)cc4c3s2)c1 | -5.82% (inactive) |
| Cc1ccc(S(=O)(=O)c2cc3c(=O)n4cccc(C)c4nc3n(CCc3ccccc3)c2=N)cc1C | 0.033% (inactive) |
| C[C@H](O)C#Cc1cnc2c(c1)C(=O)N([C@H](C)CO)C[C@@H](C)[C@@H](CN(C)C(=O)Nc1ccc(C(F)(F)F)cc1)O2 | -3.33% (inactive) |
| C[C@@H]1CN([C@H](C)CO)C(=O)c2cccc(NC(=O)Nc3ccc4c(c3)OCO4)c2O[C@@H]1CN(C)Cc1ccccc1 | -7.8% (inactive) |
| CCCCCCCCCCOC(=O)Cn1c(COc2ccc(C)cc2)[n+](C)c2ccccc21 | 50.3% (active) |
| Cc1ccc2[nH]c(=O)c(CC(=O)O)c(-c3ccccc3)c2c1 | -1.43% (inactive) |
| COc1ccc(S(=O)(=O)Nc2ccc3c(c2)C(=O)N([C@@H](C)CO)C[C@@H](C)[C@@H](CN(C)S(C)(=O)=O)O3)cc1 | -4.67% (inactive) |
| O=C(NCCCN1CCOCC1)c1cnn2c(-c3ccccc3)cc(-c3ccccc3)nc12 | 58.3% (active) |
| C[C@H](CO)N1C[C@H](C)[C@H](CN(C)C(=O)Nc2ccccc2)Oc2c(NC(=O)Nc3ccc(C(F)(F)F)cc3)cccc2C1=O | 0.373% (inactive) |
| CC1CCc2sc3nc(N4CCN(CCO)CC4)n4ncnc4c3c2C1 (stereo unspecified) | 53.7% (active) |
| COc1cccc(NC(=O)C[C@@H]2CC[C@H]3[C@@H](COc4ccc(NC(=O)C5CCOCC5)cc4C(=O)N3C)O2)c1 | -1.97% (inactive) |

| Structure (SMILES) | inhibition |
| --- | --- |
| COc1cccc(NC(=O)N2C[C@@H](O)COC[C@@H]3O[C@@H](CC(=O)NC4CCC4)CC[C@H]32)c1 | -4.41% (inactive) |
| C[C@H]1CN([C@@H](C)CO)C(=O)Cc2cc(NS(C)(=O)=O)ccc2O[C@@H]1CN(C)S(=O)(=O)c1ccc(Cl)cc1 | 4.72% (inactive) |
| CC(=O)N1[C@H](CO)[C@@H](c2ccccc2)[C@@H]1CN(CC(C)C)C(=O)c1ccccn1 | -0.684% (inactive) |
| C[C@@H]1CN([C@@H](C)CO)C(=O)c2ccccc2-c2ccccc2CO[C@H]1CN(C)C(=O)Nc1ccccc1 | 2.07% (inactive) |
| CO[C@@H]1CN(C)C(=O)c2cc(NC(=O)C3CCCC3)ccc2OC[C@@H](C)N(Cc2ccc(F)cc2)C[C@H]1C | -4.74% (inactive) |
| CCC(=O)N(C)C[C@H]1Oc2ncc(C#C[C@@H](C)O)cc2C(=O)N([C@@H](C)CO)C[C@H]1C | 0.495% (inactive) |
| O=C(COC(=O)CCCN1C(=O)c2cccc3cccc(c23)C1=O)NC1CCS(=O)(=O)C1 (stereo unspecified) | -5.27% (inactive) |
| CC(C)NC(=O)Nc1ccc2c(c1)C(=O)N([C@@H](C)CO)C[C@@H](C)[C@H](CN(C)Cc1ccc(-c3ccccc3)cc1)O2 | 20.7% (inactive) |
| Cc1noc(C)c1NC(=O)N(C)C[C@H]1Oc2ccc(NS(=O)(=O)c3ccc(Cl)cc3)cc2CC(=O)N([C@H](C)CO)C[C@@H]1C | -4.2% (inactive) |
| CCCNC(=O)C[C@@H]1CC[C@@H]2[C@H](COc3ccc(NC(=O)c4cc(F)cc(F)c4)cc3C(=O)N2C)O1 | 1.51% (inactive) |
| Cc1ccc(S(=O)(=O)Nc2ccc3c(c2)C(=O)N([C@@H](C)CO)C[C@H](C)[C@@H](CN(C)C(=O)Nc2ccc(F)cc2)OCCCC[C@H](C)O3)cc1 | 8.58% (inactive) |
| CNC[C@H]1OCCCC[C@@H](C)Oc2ccc(NC(=O)c3ccccc3)cc2C(=O)N([C@@H](C)CO)C[C@H]1C | 6.8% (inactive) |
| O=C(C[C@@H]1C=C[C@@H](NC(=O)Nc2cccc(F)c2)[C@H](CO)O1)NCC1CCCCC1 | -1.32% (inactive) |
| CCN(C[C@@H]1[C@@H](c2ccccc2)[C@H](CO)N1C(C)=O)C(=O)NC(C)C | -5% (inactive) |
| C[C@H]1CN([C@@H](C)CO)C(=O)c2cc(NC(=O)C3CC3)ccc2O[C@@H]1CN(C)S(=O)(=O)c1cn(C)cn1 | -0.446% (inactive) |
| CC1CCN(C(=O)CCNC(=O)c2ccccc2)CC1 | -8.53% (inactive) |
| COc1ccc(S(=O)(=O)N2CCOCC2)cc1NC(=O)c1ccc(OCC(C)C)c(OC)c1 | 3.95% (inactive) |
| CC(C)CC#Cc1cnc2c(c1)C(=O)N([C@@H](C)CO)C[C@@H](C)[C@@H](CN(C)S(=O)(=O)c1cccs1)O2 | 12.1% (inactive) |
| O=C(Cc1ccncc1)NCC[C@H]1CC[C@H](NC(=O)Nc2cccc(F)c2)[C@H](CO)O1 | -5.21% (inactive) |
| CO[C@H]1CN(C)C(=O)c2ccc(NC(=O)c3cc(C)on3)cc2OC[C@H](C)N(C)C[C@H]1C | -1.45% (inactive) |
| CCn1c(=N)c(C(=O)NCCCOC)cc2c(=O)n3cccc(C)c3nc21 | 50.9% (active) |

| Structure (SMILES) | inhibition |
| --- | --- |
| O=C(Nc1cc(F)ccc1F)N1C[C@H]2[C@@H](c3ccccc31)[C@@H](CO)N2C(=O)c1ccccc1 | 8.71% (inactive) |
| CC(=O)N1[C@@H]2Cn3c(ccc(C4=CCCC4)c3=O)[C@H]1[C@@H](C(=O)NC1CCC1)[C@@H]2CO | 7.46% (inactive) |
| O=C(NCCN1CCN(Cc2ccccc2)CC1)c1cc2c(=O)[nH]c3ccccc3c2s1 | -0.046% (inactive) |
| C[C@@H]1CCCCO[C@@H](CN(C)C(=O)c2ccccc2)[C@@H](C)CN([C@@H](C)CO)C(=O)c2cc(NS(=O)(=O)c3ccccc3)ccc2O1 | -0.712% (inactive) |
| COc1ccc(NC(=O)N(C)C[C@H]2OCc3ccccc3-c3ccccc3C(=O)N([C@H](C)CO)C[C@@H]2C)cc1 | -9.7% (inactive) |
| C[C@@H]1CN([C@@H](C)CO)S(=O)(=O)c2ccc(-c3ccccc3F)cc2O[C@H]1CN(C)Cc1cncnc1 | -6.21% (inactive) |
| CC(=O)Nc1cc(-c2ccc(N3CCN(C)CC3)cc2)cn2c(-c3ccc(F)cc3)cnc12 | 36.5% (inactive) |
| C[C@@H]1CN([C@@H](C)CO)C(=O)c2cc(NS(=O)(=O)c3ccccc3)ccc2O[C@@H](C)CCCCO[C@H]1CN(C)C(=O)C1CCCCC1 | -16.2% (inactive) |
| C[C@@H]1CN([C@@H](C)CO)C(=O)Cc2cc(NC(=O)Nc3ccc(C(F)(F)F)cc3)ccc2O[C@H]1CN(C)C(=O)Nc1ccc(F)cc1 | 0.667% (inactive) |
| CO[C@H]1CN(C)C(=O)c2cc(NC(=O)C3CC3)ccc2OC[C@H](C)N(CC2CCCC2)C[C@@H]1C | -8.31% (inactive) |
| COc1ccc(NC(=O)N[C@@H]2CC[C@H](CC(=O)NC3CCC3)O[C@H]2CO)cc1 | 4.37% (inactive) |
| Cc1ccccc1-c1ccc2c(c1)O[C@@H](CN(C)Cc1ccc(C(=O)O)cc1)[C@H](C)CN([C@H](C)CO)S2(=O)=O | 0.48% (inactive) |
| CCC(=O)N(C)C[C@@H]1Oc2cc(C#CCOC)ccc2S(=O)(=O)N([C@@H](C)CO)C[C@@H]1C | -1.77% (inactive) |
| CCNC(=O)C[C@@H]1CC[C@@H]2[C@H](COC[C@H](O)CN2S(=O)(=O)c2ccc(Oc3ccccc3)cc2)O1 | -6.18% (inactive) |
| Cc1cc(C)c2nc3nc(C)cc(C)c3c(N)c2c1 | 96% (active) |
| Cc1noc(C)c1NC(=O)Nc1cccc2c1O[C@@H](CN(C)Cc1ccc(C(F)(F)F)cc1)[C@@H](C)CN([C@@H](C)CO)C2=O | 3.12% (inactive) |
| CCOCCCNC(=O)c1cc2c(=O)n3ccccc3nc2s1 | 10.2% (inactive) |
| C[C@@H]1CN([C@@H](C)CO)C(=O)c2cc(NC(=O)Nc3ccc(C(F)(F)F)cc3)ccc2O[C@@H](C)CCCCO[C@H]1CN(C)C(=O)c1ccccc1 | -3.03% (inactive) |
| CCC(=O)N1C[C@H](C)[C@H](OC)CN(C)C(=O)c2ccc(NC(=O)c3cnccn3)cc2OC[C@@H]1C | -7.7% (inactive) |
